PubChem BioAssay

Assay: RPMI8226 myeloma cell viability, profiling panel, resazurin fluorescence, basal, 24 h, PK04 Diversity Set (AID 1180);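 further: RPMI8826 multiple myeloma cell line at 5000 cells per well; test concentration not given here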
Details: higher = more signal

Row | SMILES | z-score
1 | CN(C)C(=O)[C@@]1(CCS(=O)(=O)c2ccccc2)N=C(c2ccc(OCCCO)cc2)O[C@H]1c1ccccc1CN=[N+]=[N-] | 0.251
2 | Cc1ccc(S[C@]2(C(=O)NCc3ccccc3)CC(=O)N(C3Cc4ccccc4C3)[C@@H]2c2ccc(CO)cc2I)cc1 | -1.89
3 | C=C(C)[C@@H]1CC=C(C(O)C2C=CC3C(=O)N(C4CCCCC4)C(=O)C3N2Nc2ccc(OC)cc2)CC1 (stereo not given in full) | 0.199
4 | CC(C)(C)N1CC=CC23O[C@@H]4C=CCCOC(=O)C4[C@H]2C(=O)N(CCCO)[C@@H]3C1=O (stereo not given in full) | -1.15
5 | CN(C)C(=O)[C@]1(Cc2ccccc2N=[N+]=[N-])N=C(c2ccc(OCCCO)cc2)O[C@@H]1c1ccccc1CN=[N+]=[N-] | -0.997
6 | COC(=O)[C@@]1(Cc2ccc(OC)cc2)[C@H]2c3cc(C(=O)N4CCCC4)n(Cc4ccc(C)o4)c3C[C@H]2CN1C(=O)c1ccccc1 | -7.27
7 | [N-]=[N+]=NCc1ccccc1C[C@]1(C(=O)NCCN2CCOCC2)N=C(c2ccc(OCCCO)cc2)O[C@H]1c1ccccc1 | 0.166
8 | CCCCCCC#C[Si](O[C@H](c1ccccc1)c1cn(Cc2cccc(Cl)c2)nn1)(C(C)C)C(C)C | 2.01
9 | COCCOC(=O)N1C(=O)[C@@]2(c3cc(C#CC4(O)CCCCCC4)ccc31)[C@H](C(=O)N1CCN(c3ncccn3)CC1)[C@H]1C(=O)O[C@H](c3ccccc3)[C@H](c3ccccc3)N1[C@@H]2c1ccc(O)cc1 | 0.74
10 | COc1ccc(C(=O)Nc2ccc3c(c2)[C@]2(O[C@@H](CCO)[C@H]([Si](C)(C)c4ccc(OC)cc4)[C@H]2C)C(=O)N3Cc2ccccc2)cc1 | -2.51
